Results reported in ChEMBL document CHEMBL4513216, “Probing the Open Global Health Chemical Diversity Library for Multistage-Active Starting Points for Next-Generation Antimalarials” (ACS Infect Dis, 2020).
The whole screen tested about 69,000 compounds, of which about 8,600 (12%) showed an effect of 50% or more. The sample holds strong results, similar compounds and a random draw of the others, so the mix is not that of the screen.

tested on: Plasmodium berghei; experiment: Screen against P. berghei liver stage (PbLuc), transformed with Luciferase, at 10uM; assay type: functional, HepG2; settings: tested at 10 uM

SMILES | INHIBITION [%]
Cc1nn(C)c(C)c1NC(=O)CN1CCN(c2nccs2)C(C)C1 (centres undefined) | 21.6
CN(Cc1cccc(C#N)c1)Cc1nc2c(cnn2C)c(=O)[nH]1 | 44.3
Cc1noc(-c2ccc(N3CCC(C(=O)N4CCCC4)CC3)nc2)n1 | 76.7
CC(C)C[C@H](NC(=O)NC1CCS(=O)(=O)C1)C(=O)NCc1cccnc1 (some centres undefined) | 44.9
Cc1cccc(C(=O)N2C[C@@H]3COC[C@@H](CC(=O)N4CCCC4)[C@@H]3C2)n1 | -69.3
Cn1nccc1C(=O)N1CCC(c2nnsc2S(C)(=O)=O)CC1 | 30.95
O=c1n(CCSCCOc2ccc(Br)cc2)nc2ccccn12 | 2.49
c1csc(N2[C@H](Cn3cncn3)C[C@@H]3CNCC[C@@H]32)n1 | -86.4
COc1ccc(C[C@H]2CN(C(=O)c3ncccn3)CC[C@@H]2OC)cc1 | 27.2
COc1ccc(OC)c(C2CCN(C(=O)C3CCN(C(C)C)CC3)C2)c1 (centres undefined) | 53.3
CC(Cn1cccn1)NCc1csc(-c2ncccn2)n1 (centres undefined) | -29.1
CCCc1nc(C(C)(C)NC(=O)C2CC(=O)N(C3CC3)C2)no1 (centres undefined) | 40
CC(C)(C)C(=O)NCCCC(=O)NC(C)(C)c1ccc2c(c1)OCO2 | 27.4
Cc1cccc(C2(CNC(=O)CCNS(C)(=O)=O)CCCC2)c1 | 67.5
CC(C)CCc1nc(CN2CCOC(Cn3cncn3)C2)cs1 (centres undefined) | 36.1
COCCO[C@H]1CCN(C(=O)c2ccc[nH]2)[C@H]1Cc1ccncc1 | 42.6
Cc1ccc2nc(CN3CCC(O)(Cn4ccnc4)CC3)cc(O)c2c1 | 43.4
CC(C)NC(=O)C(NC(=O)N1CCN(c2ccc(Cl)cc2)CC1)C(C)C (centres undefined) | -9.39
C[C@@H]1CN(C(=O)CCN2CCOCC2)CC[C@]1(C)O | 55
COCCN(Cc1ccc(C)cc1)Cc1nccn1C | 43.4
Cc1noc(C)c1CCC(=O)NCCc1cccs1 | -1.99
O=C(C1CCOC1)N1C[C@H]2CN(c3ccccc3)C(=O)[C@H]2C1 (some centres undefined) | 52.6
O=C(NC1CC(F)(F)C1)[C@]12COC[C@H]1CN(Cc1cccnc1)C2 | 29.4

SMILES | INHIBITION [%]
COCCNc1nc2c(c(N3CCn4nc(C)cc4C3)n1)CCNCC2 | 27.6
CN1CCN(C(=O)c2cc3sccc3n2Cc2ccccc2Cl)CC1 | 11.7
CN(Cc1cnn(C)c1)C(=O)NCc1cc(Br)cs1 | 34.95
CCC(NC(=O)c1cccc(N2CCCC2=O)c1)c1ccc(OC)cc1 (centres undefined) | 52.6
OCCOCc1n[nH]c2c1CN(Cc1cccs1)C2 | 58.5
CCn1cnnc1CNC(=O)N1CCOCC1 | -4.1
COC(=O)N1CCC(Nc2ccc(Cl)c(C#N)n2)CC1 | 8.12
O=c1cc2c(nn1CN1CCN(c3ccc(F)cc3)CC1)CCC2 | -6.53
CNC(=O)[C@@]12CCO[C@@H]1CCN(S(=O)(=O)c1ccc(C)cc1)C2 | 21.8
CCn1cc(S(=O)(=O)N2CCN(S(=O)(=O)c3ccc(Br)s3)CC2)c(C)n1 | 24.2
CCCc1n[nH]c(C2CN(C(=O)c3cccc4cn[nH]c34)CCO2)n1 (centres undefined) | -11.9
Cc1ccccc1OCCN1CCn2c(C)nnc2C1 | 27.6
Cc1nc(NC2CCCCC2)cc(C2CCCNC2)n1 (centres undefined) | 28.3
O=C(NCc1cccs1)[C@@H]1CC[C@@H]2[C@@H](CCN2C2CCOCC2)O1 | 27.6
Cn1cncc1C(=O)N1CCOC2(COCCN(CC3CC3)C2)C1 (centres undefined) | -8.23
COc1ccc(-n2ccc(C(=O)NCCN3CCCCCC3)n2)cc1 | 51.1
CCC(O)CN(Cc1ccccc1)S(=O)(=O)c1cnc(C)s1 (centres undefined) | 52.6
Cn1nc(C(=O)NC2(c3ccccc3)CCC2)ccc1=O | -4.35
Cc1nc(NC2CCS(=O)(=O)CC2)cc(C2CCCNC2)n1 (centres undefined) | 62.2
NCC1[C@H]2CN(Cc3ccccc3)C[C@@H]12 (some centres undefined) | 5.73
CC(C)CCC(=O)NC(C#N)CC(C)C (centres undefined) | 9.91
CCN1CC[C@]2(CN(C(=O)C3CCOCC3)C[C@H]2c2ccccc2)C1=O | 20.1
CCOc1cc(C(=O)N(C)C)ccc1NC(=O)C(C)c1ccsc1 (centres undefined) | 51.5

SMILES | INHIBITION [%]
CC(=O)N1CCO[C@@H]2CN(C(=O)c3ccc4ccccc4c3)CC[C@@H]2C1 | -57.1
Cc1noc(C)c1CN1CCOC(CNc2cccnn2)C1 (centres undefined) | -7.35
Cc1ccsc1C(=O)NCc1ccnc(N2CCN(C)CC2)c1 | 4.45
CC(C)CN1CCn2nc(CNc3ncnc4[nH]cnc34)cc2C1 | 33
CSc1nnc(C2CCN(C(=O)N3CCCC3)CC2)n1C(C)C | 20.09
Cc1cnn(CCNc2cnc3ccccc3n2)c1 | -68.3
CC(C)n1cc(CN(Cc2ccc(F)cc2)CC2CCCO2)cn1 (centres undefined) | 18.4
CCC(O)CN(C)Cc1nnc2ccccn12 (centres undefined) | 61.8
Cc1ccc(C)c(S(=O)(=O)CCN2CCCC2Cn2cccn2)c1 (centres undefined) | 4.93
Cc1ccccc1CN(CCN(C)C)Cc1ccc(S(C)(=O)=O)cc1 | 40.4
COc1ccccc1-n1cc(C(=O)NCCCn2ccnn2)cn1 | -12.5
CCC1CN(CC(=O)NCCC#N)CCO1 (centres undefined) | 52.6
O=S(=O)(c1cn[nH]c1)N1CCC(O)(CN2CCC(F)(F)CC2)C1 (centres undefined) | -5.452
Cc1cc(C)nc(N2CCCC(c3cccc(-n4ccnc4)n3)C2)n1 (centres undefined) | 69.3
NS(=O)(=O)Cc1cccc(C(=O)N2CCCC(n3cccn3)C2)c1 (centres undefined) | 14.815
O=C(CCc1cc(O)no1)N1CCCC(OCc2cccnc2)C1 (centres undefined) | 23.6
Cc1ccc(CN2C[C@@H]3C[C@H](C(=O)Nc4cccnc4)[C@H](C2)O3)cc1 | 64.9
CC(=O)N1CCN(C(=O)c2ccc(-c3cccc(C)c3)[nH]c2=O)CC1 | 35.7
CN(Cc1noc(C2CC2)n1)C1CCN(CCc2cnn(C)c2)C1 (centres undefined) | 11.2
Cc1ccc(Nc2ncnc3c2CCN(CC2CCOC2)CC3)cc1 (centres undefined) | 29.8
CN(Cc1ccco1)[C@@H]1CN(Cc2ccco2)[C@@H]2CCCO[C@H]12 | 15.4
O=C(CN1CCCCC1Cn1cncn1)NCCc1ccsc1 (centres undefined) | -81.3
COCC(=O)N1CC(c2csc(NC(C)=O)n2)C1 | 2.71
